Source: PubChem BioAssay (NCI)
Compounds without any hit were thinned out: in the full panel of roughly 83,000, 20% have a hit.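 Each cell line was grown in a 96-well plate and treated with one concentration of compound for 48 hours. Values below 10 were considered active.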 Values without a mark were called inactive. Activity calls are given as the source filed them.

What was measured:
Assay in all cases: NCI-60 one-dose screen, 48 h (100 = growth as untreated, 0 = no growth, -100 = all killed)
Settings in all cases: 10 µM unless noted
[1] = tested on: SK-MEL-2 melanoma
[2] = tested on: EKVX NSCLC
[3] = tested on: SN12C renal
[4] = tested on: UO-31 renal
[5] = tested on: TK-10 renal
[6] = tested on: ACHN renal
[7] = tested on: CAKI-1 renal
[8] = tested on: A498 renal
[9] = tested on: MOLT-4 leukemia

Compound | growth [1] | growth [2] | growth [3] | growth [4] | growth [5] | growth [6] | growth [7] | growth [8] | growth [9]
N#C/C(=C\c1ccc2c(c1)OCO2)n1nnc2cc(F)c(F)cc21 | 78.7% | 82.7% | 68.3% | 61.3% | 101% | 65.1% | 50.7% | 44.9% | 63.9%
CCCCC1CCCCN1C(=O)OCC (stereo unspecified) | 101% | 122% | 103% | 88.7% | 92.7% | 103% | 101% | 102% | 115%
COC(=O)c1c2c(c(C)[n+]([O-])c1C)C(=O)C(NCc1ccc(F)cc1)=CC2=O | 30.6% | 58.8% | -2.05% (active) | 71.9% | 81.4% | 48.3% | 50.7% | 98.6% | -19.6% (active)
CNS(=O)(=O)c1n[nH]nc1-c1cc(C(C)(C)C)c(O)c(C(C)(C)C)c1 | 104% | 89.8% | 103% | 84.2% | 111% | 98.7% | 95.1% | 100% | 96.9%
c1cc2ccc3cc2cc1CNCCOCCNCc1ccc2ccc(cc2c1)CNCCOCCNC3 | -63.5% (active) | 21.4% | -19.9% (active) | 73.7% | 8.5% (active) | 70% | 15.4% | 31.7% | 4.08% (active)
CC1CC(C(C)(C)C)C(=O)C(C(C)(C)C)C1 (stereo unspecified) | 105% | 101% | 105% | 96.2% | 98.2% | 105% | 105% | 93.4% | 104%
Cc1c(C)c2c(c(C)c1OCC(=O)O)CC[C@@](C)(CCC[C@@H](C)CCC[C@@H](C)CCCC(C)C)O2 | -26.6% [50 µM] (active) | 32.3% [50 µM] | -32.3% [50 µM] (active) | 32.6% [50 µM] | -0.128% [50 µM] (active) | -31.9% [50 µM] (active) | 7.85% [50 µM] (active) | -37.5% [50 µM] (active) | -1.22% [50 µM] (active)
CC1(c2ccccc2)NC(=O)N(NC(=O)CSc2nc(-c3cccs3)nc3ccccc23)C1=O (stereo unspecified) | 89.8% | 93% | 100% | -6.98% (active) | 113% | 91.5% | 72.3% | 71.4% | 73.5%
CCOC(=O)c1c2ncccc2n2c(=O)n(-c3ccccc3C)nnc12 | 107% | 74% | 105% | 73.4% | 146% | 92.2% | 91.7% | 127% | 61.2%
CC1CC2Oc3ccc(Cl)cc3C(=O)N2O1 (stereo unspecified) | 98.6% | 109% | 105% | 92.9% | 96.8% | 102% | 97.1% | 86.9% | 105%
COc1ccc2occ(C3=C(c4c[nH]c5ccccc45)C(=O)N(O)C3=O)c2c1 | 102% | 93.1% | 95.9% | 61.9% | 126% | 95.3% | 83.6% | 118% | 102%
Cn1c(-c2c(N)n(Cc3ccc(C(F)(F)F)cc3)c3nc(C#N)c(C#N)nc23)nc2ccccc21 | 15.4% | 1.13% (active) | 14.4% | -23% (active) | -12.9% (active) | 3.12% (active) | 9.68% (active) | -6.26% (active) | -16.8% (active)
Cc1ccc(Cc2cnc(NC(=O)c3ccc4noc(-c5ccccc5)c4c3)s2)cc1 | 99.7% | 79.1% | 85.9% | 81.9% | 109% | 99% | 78.2% | 102% | 90.2%
NS(=O)(=O)c1cnccc1Oc1cccc2cccnc12 | 107% | 97.1% | 99.4% | 78.3% | 107% | 102% | 111% | 99.1% | 93%
COC(=O)[C@H](CSC)N(C)C(=O)[C@@H]1CSSC[C@@H](NC(=O)c2nc3ccccc3cc2O)C(=O)NCC(=O)N1C | 61.3% | 82.8% | 66.5% | 71.9% | 88.4% | 88% | 104% | 102% | 23.8%
N=C1C(c2nc(-c3ccc(Br)cc3)cs2)=C(O)CN1CC1CCCO1 (stereo unspecified) | 89.8% | 98.7% | 111% | 20.8% | 135% | 88% | 90.4% | 96.4% | 70.3%
O=C(COc1ccc(/C=C2\Oc3ccccc3C2=O)cc1)c1ccc(Cl)cc1 | 82.7% | 98.8% | 103% | 110% | 120% | 104% | 81.8% | 112% | 87.9%
COc1cccc(-c2nc3sccn3c2/C=C/C(=O)c2ccc(C(F)(F)F)cc2)c1 | 79.1% | 94.2% | 76.7% | 56.3% | 89.7% | 94.7% | 84.7% | 52.7% | 48.5%
N#Cc1c2c(nn(-c3ccccc3)c1=O)C(O)=C([N+](=O)[O-])C(c1ccccc1)C2 (stereo unspecified) | 89% | 83.8% | 89.7% | 64% | 99.1% | 74.3% | 81.9% | 90.7% | 67.5%
COc1cc(-c2n/c(=C\c3c(O)[nH]c4ccc(Cl)cc34)cc3c2=Nc2ccccc2-3)cc(OC)c1OC | 36% | 38.6% | -27.5% (active) | -54.3% (active) | -7.12% (active) | -44.8% (active) | 13.2% | 52.4% | 10.2%
c1ccc(Nc2nc(-c3ccccn3)cs2)nc1 | 27.6% | 30.7% | 13.4% | 0.382% (active) | 37% | 1.7% (active) | -13.3% (active) | 28.3% | 14.2%
CN(C)c1ccc(/C=C/C(=O)c2cccc(Nc3nc(Nc4ccccc4)nc(Nc4ccccc4)n3)c2)cc1 | 62.1% | 77.8% | 91.6% | 73.5% | 90.9% | 90.6% | 91.6% | 76.8% | 80.6%
Nc1nc(N)c2c(n1)NC(c1ccccc1)C1CCc3ccccc3C1=N2 (stereo unspecified) | 86.6% | 39.2% | 66% | 55.9% | 36% | 39.3% | 34.1% | 42.5% | 15.1%
CC(=O)[C@@H]1CC[C@]2(COS(=O)(=O)c3ccc(C)cc3)CC[C@]3(C)[C@H](CC[C@@H]4[C@@]5(C)CCCNC(C)(C)[C@@H]5CC[C@]43C)[C@@H]12 | 105% | 94% | 78% | 66.3% | 106% | 87.1% | 82.7% | 85.9% | 21.9%
CCCCCCCCCCN(CCCCCCCCCC)CC(=O)c1ccc2cc(Br)c3ccccc3c2c1 | 101% | 83.5% | 81.1% | 2.3% (active) | 79.9% | 97.3% | 46.3% | 53.2% | -39.6% (active)
N#CC1=C(/N=C/c2ccccc2)Oc2c(ccc3ccccc23)C1c1ccccc1 (stereo unspecified) | 45.7% | 34.6% | 37.8% | 32% | 45.2% | 34.3% | 24% | 16.3% | 19.8%
COc1ccc(/C=N/C2=C(C#N)C(c3ccc(OC)cc3)c3ccc4ccccc4c3O2)cc1 (stereo unspecified) | 84.4% | 85.1% | 76.5% | 53.7% | 87.1% | 81.4% | 37.3% | 26.6% | 60.2%
COc1cc(/C=C/C(=O)c2ccc(Nc3nc(Nc4ccc(F)cc4)nc(Nc4ccc(Cl)cc4)n3)cc2)cc(OC)c1OC | 62.6% | 74.1% | 70.1% | 42.4% | 73.9% | 78.1% | 124% | 79.8% | 0.996% (active)
O=C(O)c1ccc2c(c1Cl)C(=O)c1ccccc1C2=O | 70.2% | 20.9% | 98.8% | 93.2% | 130% | 99.1% | 89.4% | 111% | 78.1%
